Compound activity: PubChem, Broad Institute
LANA DNA inh = inhibitors of KSHV C-LANA binding to DNA, primary screen, biochemical, fluorescence polarization, FAM-LBS DNA, MBP-C-LANA, single point; Kaposi's sarcoma herpesvirus LANA C-terminal domain (residues 932-1162) DNA binding; inhibition, % at 9 µM; 340,000 tested, 0.078% active; AID 504423, 2011;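 active = highest replicate inhibition at or above 60% at 9 µM, even if other replicates fall short; inactive = all replicates below 60% inhibition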;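 note: 0% = neutral control wells and 100% = 4 µM acridine orange control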
Glyco luc inh = increase of ERlucT glycosylation luciferase signal, primary screen, N-linked glycosylation inhibitor project, D54 ERlucT cells, luminescence, set 2; D54 ERlucT glycosylation luciferase reporter, 24 h; percent of 100 nM tunicamycin response; reporter increase, % at 12.5 µM; 360,000 tested, 0.23% active;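 active = mean luciferase reporter signal, scaled so untreated is 0 and the glycosylation-blocking control 100, at or above a set limit in every replicate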;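 note: luciferase carries N-glycosylation sites so blocking glycosylation raises the light; 0% = median of neutral control wells and 100% = median of 100 nM tunicamycin wells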
HDAC3 inh = HDAC3 deacetylase inhibitors, primary screen, biochemical, fluorescence, cell-free homogeneous; recombinant HDAC3, fluorogenic peptide/trypsin coupled; inhibition, % at 8.3 µM; 320,000 tested, 0.15% active; in the data active = inhibition above about 26%, passing the limit was not always enough
Target sequence (O15379 whole entry, looked up): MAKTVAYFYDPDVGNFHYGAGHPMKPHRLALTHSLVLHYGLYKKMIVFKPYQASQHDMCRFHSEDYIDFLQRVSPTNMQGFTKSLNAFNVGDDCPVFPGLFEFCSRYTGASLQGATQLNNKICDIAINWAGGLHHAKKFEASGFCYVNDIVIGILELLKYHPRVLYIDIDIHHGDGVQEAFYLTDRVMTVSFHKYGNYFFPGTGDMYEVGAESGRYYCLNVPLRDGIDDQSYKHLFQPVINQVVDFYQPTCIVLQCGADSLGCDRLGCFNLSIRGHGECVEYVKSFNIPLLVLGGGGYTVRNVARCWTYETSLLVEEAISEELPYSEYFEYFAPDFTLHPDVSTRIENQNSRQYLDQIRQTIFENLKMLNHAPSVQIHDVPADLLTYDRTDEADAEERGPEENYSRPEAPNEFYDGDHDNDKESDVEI
CASP6 VEID inh = human caspase-6 inhibitors, primary screen, biochemical, VEID-R110 fluorescence, single point, set 2 | P55212 | purified caspase-6, Z-VEID-R110 cleavage fluorescence | inhibition, % at 12.5 µM | 350,000 tested, 0.53% active;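 active = mean inhibition across replicates at least about 35%, with every replicate also reaching that limit, limit read from the data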;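 note: 0% = median of neutral control wells and 100% = no fluorescence left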
Keap1-Nrf2 PPI = Keap1-Nrf2 protein-protein interaction inhibitors, primary screen, biochemical, fluorescence polarization, single point | AID 504523, 2011 | 340,000 tested, 0.15% active | Keap1 Kelch-Nrf2 peptide fluorescence polarization, 1536-well | inhibition, % at 9.4 µM | Kelch-like ECH-associated protein 1 (Homo sapiens), Q14145; in the data active = inhibition above about 12%;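 note: human Keap1 Kelch domain with fluorescein labeled Nrf2 9mer peptide probe; 0% = neutral control wells and 100% = peptide positive control; higher means more block of Keap1 binding to Nrf2 peptide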
NSD2 HMT inh = NSD2 histone methyltransferase inhibitors, primary screen, biochemical, AlphaScreen, single concentration, set 2. AID 743445, 2014. 310,000 tested, 0.54% active. inhibition, % at 12.5 µM. NSD2 peptide methylation, 120 min. Histone-lysine N-methyltransferase NSD2 (Homo sapiens), O96028; in the data active = inhibition above about 50%
* marks the source's active call; other numbers are inactive results; nt = no result given; + = active, no number. Hits are enriched below; roughly 1.1% of the tested compounds scored in any of these assays.

SMILES	LANA DNA inh	Glyco luc inh	HDAC3 inh	CASP6 VEID inh	Keap1-Nrf2 PPI	NSD2 HMT inh
CSCCC(NC(=O)COc1ccccc1)C(=O)OCCOc1ccc(C)cc1 (stereo unspecified)	-1	4	8	4	0	-1
CCC(=O)N1[C@@H](CO)[C@@H](c2ccccc2)C12CN(Cc1nccs1)C2	nt	nt	nt	8	nt	nt
Cc1cc(Br)ccc1SCC(=O)OCC(=O)NCc1ccco1	5	0	1	48*	-7	1
NS(=O)(=O)c1ccc(NC(=O)CSc2nnc(NC3CC3)s2)cc1	7	0	nt	36*	1	14
CO[C@@H]1CN(C)C(=O)c2ccc(NC(=O)C3CC3)cc2OC[C@@H](C)N(Cc2cccnc2)C[C@@H]1C	nt	nt	nt	3	nt	nt
COC(=O)C1=C(C)NC(=S)NC1c1ccc(-c2cccc(Cl)c2)o1 (stereo unspecified)	2	2	29*	nt	-1	2
CN1CC2([N+](=O)[O-])CC=C(OCCO)C([N+](=O)[O-])(C1)C2 (stereo unspecified)	-1	1	-10	39*	3	-2
COc1cc(/C=C2/C(C)=C(C#N)c3nc(N)c(C#N)c(C)c32)ccc1OCC(=O)O	6	nt	9	nt	-3	23
Cc1ccc2c(c1)[C@H]1[C@H](CO2)[C@H](c2ccccc2)[C@]2(C)C(=O)Nc3cc(Cl)ccc3C(=O)N12	0	22	-1	nt	2	nt
CN(Cc1ccccc1)C(=O)c1[nH]cnc1C(=O)N[C@@H](Cc1ccccc1)C(=O)OCc1ccccc1	-3	3	33*	nt	4	nt
CCCC#Cc1ccc([C@@H]2[C@H](C#N)N(S(C)(=O)=O)[C@H]2CO)cc1	nt	nt	nt	1	nt	nt
COc1ccc(CN(C)C[C@H]2Oc3ccc(NC(=O)CCN4CCOCC4)cc3C(=O)N([C@H](C)CO)C[C@@H]2C)cc1	nt	nt	nt	1	nt	nt
COc1ccc(OC)c(-c2c3cc(O)c(=O)cc-3oc3cc(O)c(O)cc23)c1	167*	-13	1	nt	+	nt
C(=C\c1ccc(C2[C@H]3CNC[C@@H]2N3Cc2ccccn2)cc1)/c1ccccc1 (stereo partly specified)	nt	nt	nt	50*	nt	nt
C[C@H]1CCCCO[C@H](CN(C)Cc2ccccc2)[C@@H](C)CN([C@@H](C)CO)C(=O)c2cc(NC(=O)C3CCCCC3)ccc2O1	nt	nt	nt	-2	nt	nt
COC(=O)C1=C(C)NC(C)=C(C(=O)OC)C1c1ccc(-c2cccc(Cl)c2Cl)o1	1	0	11	nt	-1	0
O=C(C[C@@H]1CC[C@@H]2[C@H](COC[C@H](O)CN2Cc2cccc(C(F)(F)F)c2)O1)NCCc1ccncc1	nt	nt	nt	1	nt	nt
N#Cc1ccc(C(=O)OCC(=O)N2CCN(C(=O)c3ccco3)CC2)cc1	-1	2	1	0	-4	1
O=C(/C=C/c1ccc([N+](=O)[O-])cc1)/C=C/c1ccco1	20	31*	1	19	0	-4
O=C1/C(=C/C=C/c2ccco2)SC(=S)N1c1ccc(O)cc1	11	0	4	76*	-13	11
CC1(C)C(=O)Nc2ccccc2N1C(=O)COC(=O)c1ccc([N+](=O)[O-])o1	2	0	nt	47*	-7	0
CC(Nc1nc(-c2cccnc2)nc2ccccc12)c1ccccc1 (stereo unspecified)	nt	38*	nt	2	nt	-1
CN(C)CCNc1ncnc2c1sc1nc(N3CCCC3)c3c(c12)CC(C)(C)OC3	-13	-11	13	-5	-7	13
COc1ccc(-c2csc3ncnc(NCCCO)c23)cc1	-2	-13	-7	-2	-4	-1
CC(C)C[C@H](NC(=O)c1nc[nH]c1C(=O)NCc1ccccc1)C(=O)OC(C)(C)C	4	-3	40*	-5	3	nt
O=C1C2C3C=CC(C2C(=O)N1c1nccs1)C1C(=O)N(c2nccs2)C(=O)C31 (stereo unspecified)	0	3	1	9	-2	-3
COc1cc(OC)c2c(c1O)OC(c1ccccc1)CC2=O (stereo unspecified)	2	0	4	40*	-5	nt
